# Data as given in the supplement of paper PMC10981050.
# Where a name gives a salt, the structure may show the parent alone.
# System: MARIMO
# Experiment: cell viability relative to vehicle control; higher = less cytotoxic
# Conditions: 10 µM; SRSF2 genotype: SRSF2 P95H/wt
# Summary of the method: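 Four leukaemia lines, as CRISPR-edited mutant clones and isogenic wild-type clones, were tested against Selleck bioactive, kinase and epigenetic probe libraries after removal of identity-inconsistent compounds. Cells were exposed to a single 10 µM dose for 48 h, and CellTiter-Glo luminescence was then read. Viability was calculated relative to the on-plate vehicle control.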
row,SMILES,cell viability [%]
1,C[Si](C)(C)CCOCn1ccc2c(-c3cn[nH]c3)ncnc21,98.6
2,C[C@@H]1CC[C@H]2C(C)(C)[C@H]3C[C@@]12CC[C@@]3(C)O [Cedrol],103
3,C[C@H]1c2cccc(O)c2C(O)=C2C(=O)[C@]3(O)C(O)=C(C(N)=O)C(=O)[C@@H](N(C)C)[C@@H]3[C@@H](O)[C@@H]21 [Doxycycline],91.8
4,CNC[C@H](O)[C@@H](O)[C@H](O)[C@H](O)CO [Meglumine],108
5,CC1=NN(c2ccccc2)C(=O)C1 [Edaravone (MCI-186)],111
6,"CN1CCN2c3ncccc3Cc3ccccc3C2C1 (configuration not stated) [Mirtazapine (Remeron, Avanza)]",93.2
7,CC(O)C(O)c1cnc2nc(N)[nH]c(=O)c2n1 (configuration not stated) [6-Biopterin],104

# Same assay, conditions: 10 µM; SRSF2 genotype: SRSF2 wt/wt
row,SMILES,cell viability [%]
1,NC(=O)c1cccc2cn(-c3ccc(C4CCCNC4)cc3)nc12 (configuration not stated) [MK-4827(Niraparib)],57.4
2,CCOC(=O)C1=C(COCCN)NC(C)=C(C(=O)OC)C1c1ccccc1Cl (configuration not stated) [Amlodipine besylate (Norvasc)],78.3
3,Cc1ccccc1C(OCCN(C)C)c1ccccc1 (configuration not stated) [Orphenadrine citrate (Norflex)],97.3
4,Cc1ccc(C(C)C)cc1O [Carvacrol],99
5,CN1CCN(c2ccc(C(=O)Nc3n[nH]c4ccc(Cc5cc(F)cc(F)c5)cc34)c(NC3CCOCC3)c2)CC1 [Entrectinib (RXDX-101)],2.11
6,Nc1nc(N)nc(-c2cc(Cl)ccc2Cl)n1 [Irsogladine],113
7,O=C(Nc1ncc([N+](=O)[O-])s1)c1ccccc1O [Tizoxanide],94.2
8,CO[C@H]1C[C@@H]2CC[C@@H](C)[C@@](O)(O2)C(=O)C(=O)N2CCCC[C@H]2C(=O)O[C@H]([C@H](C)C[C@@H]2CC[C@H](n3cnnn3)[C@H](OC)C2)CC(=O)[C@H](C)/C=C(\C)[C@@H](O)[C@@H](OC)C(=O)[C@H](C)C[C@H](C)/C=C/C=C/C=C/1C [Zotarolimus (ABT-578)],76.9
9,O=C(c1ccc(OCCCc2c[nH]cn2)cc1)C1CC1 [Ciproxifan Maleate],90.4
10,Cc1ccc2nc(CN(CCN(Cc3nc4ccc(C)cc4[nH]3)Cc3nc4ccc(C)cc4[nH]3)Cc3nc4ccc(C)cc4[nH]3)[nH]c2c1,0.61
11,Nc1c(Br)cc(Br)cc1CN[C@H]1CC[C@H](O)CC1 [Ambroxol],96.7
12,O=c1cc(-c2ccc(O)c(O)c2)oc2cc(O)c([C@@H]3O[C@H](CO)[C@@H](O)[C@H](O)[C@H]3O)c(O)c12 [Homoorientin],90
13,CC(C)(O)CC(=O)NCCn1ccc2ncnc(Nc3ccc(Oc4cccc(C(F)(F)F)c4)c(Cl)c3)c21,93.9
14,C=CC(=O)Nc1cccc(Nc2nc(Nc3ccc(OCCOC)cc3)ncc2F)c1,60.4
15,Cc1ncc(COP(=O)(O)O)c(C=O)c1O [Pyridoxal phosphate],106
16,NC(=O)c1cnccn1 [Pyrazinamide (Pyrazinoic acid amide)],114
17,O=C(O)c1ccc(O)c(O)c1 [Protocatechuic acid],96.1
18,O=C(NC(NC(=S)Nc1ccc(F)c([N+](=O)[O-])c1)C(Cl)(Cl)Cl)C(c1ccccc1)c1ccccc1 (configuration not stated),30.2
19,O=C1CCN(c2ccccc2)N1 [Phenidone],105
20,C[C@@H]1CC[C@@]2(OC1)O[C@H]1C[C@H]3[C@@H]4CC=C5C[C@@H](O[C@@H]6O[C@H](CO)[C@@H](O)[C@H](O)[C@H]6O)CC[C@]5(C)[C@H]4CC[C@]3(C)[C@H]1[C@@H]2C [Trillin],78.7

row,SMILES,cell viability [%]
1,COc1ccc(C[C@@H]2c3cc(Oc4cc(C[C@@H]5c6cc(O)c(OC)cc6CCN5C)ccc4O)c(OC)cc3CCN2C)cc1 [Isoliensinine],16.6
2,CCCCCCCCOc1ccccc1C(=O)Nc1ccc(C(=O)OCC[N+](C)(CC)CC)cc1 [Otilonium Bromide],84.5
3,COC(=O)c1cc(O)c(O)c(O)c1 [Methyl gallate],101
4,O=C(O)Cc1cccc2ccccc12 [Potassium 1-Naphthaleneacetate],97.8
5,O=c1[nH]c(=O)n([C@H]2C[C@H](O)[C@@H](CO)O2)cc1C(F)(F)F [Trifluridine (Viroptic)],52.3
6,C[C@@H](Oc1cc(-n2cnc3ccc(CN4CCN(C)CC4)cc32)sc1C(N)=O)c1ccccc1C(F)(F)F,34.3
7,COc1cccc(OC)c1C(=O)OCc1cc(O)ccc1O[C@@H]1O[C@H](CO)[C@@H](O)[C@H](O)[C@H]1O [Curculigoside],104
8,OC[C@@H](O)[C@@H](O)[C@H](O)[C@@H](O)CO [Sorbitol (Glucitol)],102
9,CC(=O)CCC=C(C)CCC=C(C)CCC=C(C)CCC=C(C)C [Teprenone],95.6
10,C[C@]12CC[C@@H]3c4ccc(O)cc4CC[C@H]3[C@@H]1CC[C@@H]2O [Estradiol],90.2
11,CCCNC(C)C(=O)Nc1c(C)csc1C(=O)OC (configuration not stated) [Articaine HCl],106
12,O=C1N=C(N2CCOCC2)CN1c1ccc(Cl)cc1,111
13,COc1cc(N2CCC(N3CCN(C)CC3)CC2)ccc1Nc1ncnc(Nc2ccccc2S(=O)(=O)C(C)C)n1,48.3
14,C[Si](C)(C)CCOCn1ccc2c(-c3cn[nH]c3)ncnc21,106
15,C[C@@H]1CC[C@H]2C(C)(C)[C@H]3C[C@@]12CC[C@@]3(C)O [Cedrol],107
16,C[C@H]1c2cccc(O)c2C(O)=C2C(=O)[C@]3(O)C(O)=C(C(N)=O)C(=O)[C@@H](N(C)C)[C@@H]3[C@@H](O)[C@@H]21 [Doxycycline],91.3
17,CNC[C@H](O)[C@@H](O)[C@H](O)[C@H](O)CO [Meglumine],106
18,CC1=NN(c2ccccc2)C(=O)C1 [Edaravone (MCI-186)],108
19,"CN1CCN2c3ncccc3Cc3ccccc3C2C1 (configuration not stated) [Mirtazapine (Remeron, Avanza)]",96.8
20,CC(O)C(O)c1cnc2nc(N)[nH]c(=O)c2n1 (configuration not stated) [6-Biopterin],107
